Results taken from the supplement of paper PMC11732987, “Enantioselective OTUD7B fragment discovery through chemoproteomics screening and high-throughput optimisation” (Communications Chemistry, 2025).

How the values were obtained:
Assay in all cases: log2 ratio of Biotin-Ahx-Ub-VS probe labelling (fragment/DMSO); higher = less target engagement (more negative = stronger competition), active = hit call of the paper (q ≤ 0.05, log2 ratio ≤ -1)
Conditions in all cases: compound concentration: 200 uM; treatment time: 3 h
OTUD6B = target: T1, OTUD6B (UniProt Q8N6M0)
T1 sequence (whole entry): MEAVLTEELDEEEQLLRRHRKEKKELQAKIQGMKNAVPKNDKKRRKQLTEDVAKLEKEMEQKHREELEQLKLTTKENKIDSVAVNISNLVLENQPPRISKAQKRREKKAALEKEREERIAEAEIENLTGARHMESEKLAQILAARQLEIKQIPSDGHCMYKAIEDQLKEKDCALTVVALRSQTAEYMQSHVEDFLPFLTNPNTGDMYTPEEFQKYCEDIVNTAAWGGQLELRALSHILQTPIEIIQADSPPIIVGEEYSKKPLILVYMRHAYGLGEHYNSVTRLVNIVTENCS
Summary of the method: (§1)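 Labelling with Biotin-Ahx-Ub-VS (0.5 µM final, 1 h) followed a 3 h triplicate treatment of HEK293T lysate (495 µg per sample, Tris/CHAPS/IGEPAL buffer with protease inhibitors) with fragment at 200 µM or vehicle. Labelled DUBs were NeutrAvidin-enriched, digested with LysC and trypsin, and run by diaPASEF LC-MS/MS. The values, average log2 fragment/vehicle ratios by unpaired t-test, come from global-median-normalised Spectronaut label-free quantities. Proteins with ≥2 unique peptides were used.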

OTUD7B = target: T2, OTUD7B (UniProt Q6GQQ9)
T2 sequence (whole entry): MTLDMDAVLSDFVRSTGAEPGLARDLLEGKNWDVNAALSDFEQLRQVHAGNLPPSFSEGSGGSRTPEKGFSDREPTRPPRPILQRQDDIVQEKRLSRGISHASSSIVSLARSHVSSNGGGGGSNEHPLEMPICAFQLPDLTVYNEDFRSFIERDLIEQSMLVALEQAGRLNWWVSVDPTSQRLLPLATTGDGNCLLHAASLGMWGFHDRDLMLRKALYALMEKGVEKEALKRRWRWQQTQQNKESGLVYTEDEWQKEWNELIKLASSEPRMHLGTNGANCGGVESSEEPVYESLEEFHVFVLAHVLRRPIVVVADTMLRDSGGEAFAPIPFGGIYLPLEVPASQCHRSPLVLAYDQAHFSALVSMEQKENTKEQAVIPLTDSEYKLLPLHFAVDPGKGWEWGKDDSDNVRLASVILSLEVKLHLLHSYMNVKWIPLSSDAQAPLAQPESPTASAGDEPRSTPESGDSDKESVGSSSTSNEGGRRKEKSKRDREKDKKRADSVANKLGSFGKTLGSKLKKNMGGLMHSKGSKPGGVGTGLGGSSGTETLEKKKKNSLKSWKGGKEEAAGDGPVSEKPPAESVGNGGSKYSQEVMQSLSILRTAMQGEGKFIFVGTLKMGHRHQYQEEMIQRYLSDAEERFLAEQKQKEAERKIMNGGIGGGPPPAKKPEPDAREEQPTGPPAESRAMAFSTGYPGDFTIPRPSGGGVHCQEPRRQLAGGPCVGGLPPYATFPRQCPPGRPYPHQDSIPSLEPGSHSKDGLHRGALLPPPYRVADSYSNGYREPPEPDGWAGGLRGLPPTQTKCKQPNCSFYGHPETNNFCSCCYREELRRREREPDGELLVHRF
Summary of the method: as §1

PRPF8 = PRPF8 (UniProt Q6P2Q9)
Summary of the method: as §1

PSMD7 = target: T3, PSMD7 (UniProt P51665)
T3 sequence (whole entry): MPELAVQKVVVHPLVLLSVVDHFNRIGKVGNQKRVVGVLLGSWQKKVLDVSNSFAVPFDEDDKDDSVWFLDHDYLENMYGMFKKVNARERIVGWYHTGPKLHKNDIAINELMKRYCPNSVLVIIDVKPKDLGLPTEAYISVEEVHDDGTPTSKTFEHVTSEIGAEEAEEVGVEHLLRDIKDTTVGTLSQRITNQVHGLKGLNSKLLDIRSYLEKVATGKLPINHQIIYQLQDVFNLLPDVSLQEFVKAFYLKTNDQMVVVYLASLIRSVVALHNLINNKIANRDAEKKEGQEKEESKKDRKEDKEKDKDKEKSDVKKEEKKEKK
Summary of the method: as §1

UCHL1 = UCHL1 (UniProt P09936)
Summary of the method: as §1

UCHL3 = target: T4, UCHL3 (UniProt P15374)
T4 sequence (whole entry): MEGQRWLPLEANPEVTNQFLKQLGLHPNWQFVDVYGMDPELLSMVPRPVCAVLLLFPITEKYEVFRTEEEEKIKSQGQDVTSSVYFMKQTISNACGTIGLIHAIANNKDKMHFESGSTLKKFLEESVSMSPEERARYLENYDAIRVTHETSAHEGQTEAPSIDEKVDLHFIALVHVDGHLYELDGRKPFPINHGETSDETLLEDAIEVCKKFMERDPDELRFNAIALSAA
Summary of the method: as §1

UCHL5 = target: T5, UCHL5 (UniProt Q9Y5K5)
T5 sequence (whole entry): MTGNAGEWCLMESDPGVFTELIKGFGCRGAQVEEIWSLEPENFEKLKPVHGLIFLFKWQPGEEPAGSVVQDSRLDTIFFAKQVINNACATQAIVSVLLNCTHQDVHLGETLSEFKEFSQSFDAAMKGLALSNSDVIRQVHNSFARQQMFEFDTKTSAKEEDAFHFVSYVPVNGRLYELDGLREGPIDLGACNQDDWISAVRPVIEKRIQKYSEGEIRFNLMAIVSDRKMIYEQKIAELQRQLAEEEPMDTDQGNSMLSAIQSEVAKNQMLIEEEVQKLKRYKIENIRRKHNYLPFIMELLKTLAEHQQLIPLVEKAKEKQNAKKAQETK
Summary of the method: as §1

USP10 = USP10 (UniProt Q14694)
Summary of the method: as §1

USP15 = target: T6, USP15 (UniProt Q9Y4E8)
T6 sequence (whole entry): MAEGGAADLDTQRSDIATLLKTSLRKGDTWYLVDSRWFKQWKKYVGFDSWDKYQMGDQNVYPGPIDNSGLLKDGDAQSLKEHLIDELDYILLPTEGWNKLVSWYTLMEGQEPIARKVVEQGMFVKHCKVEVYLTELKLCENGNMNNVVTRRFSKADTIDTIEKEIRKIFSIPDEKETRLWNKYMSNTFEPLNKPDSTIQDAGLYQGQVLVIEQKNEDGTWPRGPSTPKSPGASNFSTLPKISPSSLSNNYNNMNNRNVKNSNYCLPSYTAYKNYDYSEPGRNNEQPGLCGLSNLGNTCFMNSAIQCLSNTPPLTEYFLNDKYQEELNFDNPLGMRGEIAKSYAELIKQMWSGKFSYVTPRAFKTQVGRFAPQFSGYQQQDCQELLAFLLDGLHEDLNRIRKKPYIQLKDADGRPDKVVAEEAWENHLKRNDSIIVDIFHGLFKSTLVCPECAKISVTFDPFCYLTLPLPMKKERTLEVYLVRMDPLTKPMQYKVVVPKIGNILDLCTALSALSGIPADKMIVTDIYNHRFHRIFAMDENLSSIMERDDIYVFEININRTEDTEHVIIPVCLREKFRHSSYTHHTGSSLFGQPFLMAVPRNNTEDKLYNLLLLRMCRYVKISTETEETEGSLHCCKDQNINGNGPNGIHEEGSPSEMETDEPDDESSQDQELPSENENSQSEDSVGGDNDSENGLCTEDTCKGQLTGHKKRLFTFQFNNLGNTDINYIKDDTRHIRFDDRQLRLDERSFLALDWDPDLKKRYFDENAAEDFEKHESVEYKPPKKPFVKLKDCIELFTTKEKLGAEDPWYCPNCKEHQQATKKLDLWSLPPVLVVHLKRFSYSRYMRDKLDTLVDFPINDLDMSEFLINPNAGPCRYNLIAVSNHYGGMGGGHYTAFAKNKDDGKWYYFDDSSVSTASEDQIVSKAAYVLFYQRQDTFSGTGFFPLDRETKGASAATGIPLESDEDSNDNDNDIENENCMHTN
Summary of the method: as §1

USP16 = USP16 (UniProt Q9Y5T5)
Summary of the method: as §1

Measured: log2 ratio of Biotin-Ahx-Ub-VS probe labelling

USP10, sequence (Q14694 whole entry): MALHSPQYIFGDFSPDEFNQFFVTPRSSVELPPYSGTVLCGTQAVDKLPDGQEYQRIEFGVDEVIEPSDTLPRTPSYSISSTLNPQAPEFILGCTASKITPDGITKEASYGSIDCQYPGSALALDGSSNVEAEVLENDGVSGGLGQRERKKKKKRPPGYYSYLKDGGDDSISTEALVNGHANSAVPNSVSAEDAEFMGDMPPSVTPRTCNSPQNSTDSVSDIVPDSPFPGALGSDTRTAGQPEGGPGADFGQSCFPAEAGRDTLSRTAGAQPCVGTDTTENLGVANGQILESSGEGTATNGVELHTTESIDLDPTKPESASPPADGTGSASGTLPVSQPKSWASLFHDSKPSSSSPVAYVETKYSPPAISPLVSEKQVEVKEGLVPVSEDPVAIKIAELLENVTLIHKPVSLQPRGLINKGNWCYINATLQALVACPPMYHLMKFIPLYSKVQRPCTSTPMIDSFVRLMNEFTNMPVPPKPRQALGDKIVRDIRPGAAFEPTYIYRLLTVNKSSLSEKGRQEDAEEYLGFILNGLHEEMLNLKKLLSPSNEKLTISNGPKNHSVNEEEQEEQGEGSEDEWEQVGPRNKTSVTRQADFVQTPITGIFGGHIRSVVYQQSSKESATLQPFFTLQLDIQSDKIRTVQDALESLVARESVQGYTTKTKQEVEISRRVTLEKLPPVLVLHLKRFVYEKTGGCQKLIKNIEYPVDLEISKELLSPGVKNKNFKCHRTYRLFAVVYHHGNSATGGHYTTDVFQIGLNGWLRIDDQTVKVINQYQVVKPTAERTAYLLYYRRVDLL
UCHL1, sequence (P09936 whole entry, looked up): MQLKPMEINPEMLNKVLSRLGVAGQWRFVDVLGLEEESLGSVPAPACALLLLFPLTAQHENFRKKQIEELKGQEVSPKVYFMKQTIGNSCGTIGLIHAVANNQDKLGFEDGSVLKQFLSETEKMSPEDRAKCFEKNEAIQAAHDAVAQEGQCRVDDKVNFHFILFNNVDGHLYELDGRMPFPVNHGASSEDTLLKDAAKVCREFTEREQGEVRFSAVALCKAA
USP16, sequence (Q9Y5T5 whole entry, looked up): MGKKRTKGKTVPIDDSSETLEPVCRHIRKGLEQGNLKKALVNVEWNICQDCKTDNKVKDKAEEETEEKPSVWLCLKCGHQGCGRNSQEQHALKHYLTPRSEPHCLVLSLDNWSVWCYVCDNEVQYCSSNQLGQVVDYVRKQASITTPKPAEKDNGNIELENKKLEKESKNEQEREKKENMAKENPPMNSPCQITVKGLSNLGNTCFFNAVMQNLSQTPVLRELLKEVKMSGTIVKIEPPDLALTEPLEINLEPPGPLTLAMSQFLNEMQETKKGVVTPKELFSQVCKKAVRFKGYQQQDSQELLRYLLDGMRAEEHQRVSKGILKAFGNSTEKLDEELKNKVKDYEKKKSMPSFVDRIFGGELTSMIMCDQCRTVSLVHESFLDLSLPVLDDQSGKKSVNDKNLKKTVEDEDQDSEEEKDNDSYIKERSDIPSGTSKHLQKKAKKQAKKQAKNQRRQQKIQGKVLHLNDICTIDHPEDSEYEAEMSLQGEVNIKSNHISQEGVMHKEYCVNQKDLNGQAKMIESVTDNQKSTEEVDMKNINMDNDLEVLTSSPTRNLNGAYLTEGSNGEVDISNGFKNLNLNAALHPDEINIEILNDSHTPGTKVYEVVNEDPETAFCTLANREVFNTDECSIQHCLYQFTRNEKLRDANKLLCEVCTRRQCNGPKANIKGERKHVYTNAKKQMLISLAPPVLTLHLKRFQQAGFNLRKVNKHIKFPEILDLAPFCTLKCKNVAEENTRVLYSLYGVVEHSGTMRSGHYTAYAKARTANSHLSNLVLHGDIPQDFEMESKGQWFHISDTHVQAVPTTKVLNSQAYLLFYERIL

O=C(CCl)N1CCOC(CCc2ccccc2)C1 (stereo not given)
inactive: OTUD6B -0.215 | OTUD7B -0.71 | PRPF8 -0.0352 | PSMD7 -0.432 | UCHL3 -0.025 | UCHL5 -0.22 | USP10 -0.258 | USP15 -0.374 | USP16 -0.411
active: UCHL1 -1.46
